Results on 23 molecules are retold here after PubChem BioAssay AID1347420 (Sanford-Burnham Center for Chemical Genomics, 2020).

The structures appear in SMILES notation. The whole screen tested about 1,300 compounds, of which about 980 (75%) were called active. Another 4% or so got no clear call; they are omitted. This is one part of the list.

The target of this experiment is Sulfhydryl oxidase 1 (Homo sapiens) (UniProt O00391). The experiment is described as follows: inhibition of human sulfhydryl oxidase QSOX1 – biochemical, HyperBlu H2O2 luminescence, HTS, primary screen (AID 1347420). Further: values above 100% were filed as inconclusive. To be noted: recombinant QSOX1, HyperBlu H2O2 luminescence, at 12.5 µM, active compounds read high; active = any value above zero unless noted.
Sequence of Sulfhydryl oxidase 1 (Homo sapiens) (O00391 whole entry, looked up): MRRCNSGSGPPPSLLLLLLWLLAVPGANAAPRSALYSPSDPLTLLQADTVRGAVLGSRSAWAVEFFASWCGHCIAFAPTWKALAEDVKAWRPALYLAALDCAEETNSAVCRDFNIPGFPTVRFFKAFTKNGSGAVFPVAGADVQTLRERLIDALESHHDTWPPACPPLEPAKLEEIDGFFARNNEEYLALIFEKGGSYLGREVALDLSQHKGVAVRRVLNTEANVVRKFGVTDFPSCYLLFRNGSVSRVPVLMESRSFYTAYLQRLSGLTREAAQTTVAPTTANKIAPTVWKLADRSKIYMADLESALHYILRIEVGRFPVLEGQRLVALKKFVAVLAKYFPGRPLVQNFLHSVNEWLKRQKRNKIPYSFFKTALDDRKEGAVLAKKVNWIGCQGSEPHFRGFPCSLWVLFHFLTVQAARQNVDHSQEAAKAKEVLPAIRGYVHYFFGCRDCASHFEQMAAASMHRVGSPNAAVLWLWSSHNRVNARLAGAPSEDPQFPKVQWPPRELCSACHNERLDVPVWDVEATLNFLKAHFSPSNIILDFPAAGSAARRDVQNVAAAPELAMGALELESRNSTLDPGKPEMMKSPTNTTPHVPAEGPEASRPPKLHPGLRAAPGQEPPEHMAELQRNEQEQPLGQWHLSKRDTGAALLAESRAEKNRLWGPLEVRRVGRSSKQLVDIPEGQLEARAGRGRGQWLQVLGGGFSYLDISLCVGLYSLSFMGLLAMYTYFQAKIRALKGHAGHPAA
In general, inhibition refers to the relative decrease from the control value, in per cent. For the molecule `CCCN(CCC)[C@@H]1CCc2cccc(O)c2C1`, the inhibition is 2.9% (active).

As for `NC(=O)CN1CC(O)CC1=O` (stereo not drawn), the inhibition is 15.4% [setting not given] (active).

With `NC(Cn1oc(=O)[nH]c1=O)C(=O)O` (stereo not drawn), the inhibition is -10.8% (inactive).

Consider `CC(C)NC(C)Cc1ccc(I)cc1` (stereo not drawn), for which the inhibition is 19.1% [setting not given] (active).

Take `NC(C(=O)O)c1cc(=O)[nH]o1` (stereo not drawn): the inhibition is 4.7% (active).

`CC(=O)[C@H]1CC[C@H]2[C@@H]3CC[C@H]4C[C@H](O)CC[C@]4(C)[C@H]3C(=O)C[C@]12C`: the inhibition was 5% [setting not given] (active).

With `CCCn1c(=O)c2[nH]c(C3CCCC3)nc2n(CCCOC(=O)c2ccc(S(=O)(=O)F)cc2)c1=O`, the inhibition is 10.4% (active).

As for `O=[N+]([O-])c1ccc2nc(N3CCNCC3)ccc2c1`, the inhibition was 15.5% (active).

Regarding `CCC1(C2=NCCN2)Cc2ccccc2O1` (stereo not drawn), the inhibition is 0.3% (active).

Consider `CN1C[C@H](CNC(=O)OCc2ccccc2)C[C@@H]2c3cccc4c3c(cn4C)C[C@H]21`, for which the inhibition was 6.1% [setting not given] (active).

For the molecule `NC(Cc1ccc(N(CCCl)CCCl)cc1)C(=O)O` (stereo not drawn), the inhibition is 85.8% (active).

For `c1ccc2c(N3CCNCC3)cccc2c1`, the inhibition was 3% (active).

On to `CN1CC[C@@]2(C)c3cc(O)ccc3N(C)C12` (stereo partly drawn), for which the inhibition was 52.2% (active).

Turning to `C[C@@H]1O[C@@H](O[C@H]2C[C@@H](O)[C@]3(CO)[C@H]4[C@H](O)C[C@]5(C)[C@@H](C6=CC(=O)OC6)CC[C@]5(O)[C@@H]4CC[C@]3(O)C2)[C@H](O)[C@H](O)[C@H]1O`, the inhibition is 2.5% [setting not given] (active).

Consider `NC(=O)c1ccc(OCC(O)CN2CC=C(c3ccc(F)cc3)CC2)cc1` (stereo not drawn), for which the inhibition was -3.1% (inactive).

Consider `C#CCN[C@H](C)Cc1ccccc1`, for which the inhibition was 8.8% [setting not given] (active).

In the case of `CCCN1CCC[C@@H]2Cc3[nH]ncc3C[C@H]21`, the inhibition was 5.1% (active).

On to `NC(=O)COc1c(F)cc(SCCNS(=O)(=O)c2ccccc2)cc1F`, for which the inhibition is -12.8% (inactive).

On to `CC(=O)[C@H]1CC[C@H]2[C@@H]3CC[C@H]4C[C@](C)(O)CC[C@]4(C)[C@H]3CC[C@]12C`, for which the inhibition was 11.6% [setting not given] (active).

Turning to `CCN1C[C@@]2(COC)C3[C@@H](OC)C4[C@@H]1C3([C@@H]1C[C@@]3(O)[C@H](OC(=O)c5ccccc5)[C@@H]1[C@]4(OC(C)=O)[C@@H](O)[C@@H]3OC)[C@H](OC)C[C@H]2O`, the inhibition was 4.1% (active).

For `C=C(C)[C@H]1CN[C@H](C(=O)O)[C@H]1CC(=O)O`, the inhibition is 5.8% (active).

In the case of `COc1ccc(OC)c(C(O)C(C)N)c1` (stereo not drawn), the inhibition is 10.6% [setting not given] (active).

Take `C=C(C)[C@H]1Cc2c(ccc3c2O[C@@H]2COc4cc(OC)c(OC)cc4[C@@H]2C3=O)O1`: the inhibition is -11.7% [setting not given] (inactive).
